# Bioassay records (PubChem)
# ALOX12 inh: Primary qHTS assay for inhibitors of human arachidonate 12S-lipoxygenase (ALOX12): Round 2; Polyunsaturated fatty acid lipoxygenase ALOX12 (Homo sapiens), P18054; purified 12hLO, xylenol orange hydroperoxide absorbance; Potency, µM (highest dose often 108 µM), for the others: at the top dose activity change, negative = inhibition, actives largely listed as inhibitors; 580,000 tested, 1.1% active; AID 1671190, 2021; also: % is scaled to controls: 0 for no effect and ±100 for the full control effect
# Target sequence (P18054 whole entry, looked up): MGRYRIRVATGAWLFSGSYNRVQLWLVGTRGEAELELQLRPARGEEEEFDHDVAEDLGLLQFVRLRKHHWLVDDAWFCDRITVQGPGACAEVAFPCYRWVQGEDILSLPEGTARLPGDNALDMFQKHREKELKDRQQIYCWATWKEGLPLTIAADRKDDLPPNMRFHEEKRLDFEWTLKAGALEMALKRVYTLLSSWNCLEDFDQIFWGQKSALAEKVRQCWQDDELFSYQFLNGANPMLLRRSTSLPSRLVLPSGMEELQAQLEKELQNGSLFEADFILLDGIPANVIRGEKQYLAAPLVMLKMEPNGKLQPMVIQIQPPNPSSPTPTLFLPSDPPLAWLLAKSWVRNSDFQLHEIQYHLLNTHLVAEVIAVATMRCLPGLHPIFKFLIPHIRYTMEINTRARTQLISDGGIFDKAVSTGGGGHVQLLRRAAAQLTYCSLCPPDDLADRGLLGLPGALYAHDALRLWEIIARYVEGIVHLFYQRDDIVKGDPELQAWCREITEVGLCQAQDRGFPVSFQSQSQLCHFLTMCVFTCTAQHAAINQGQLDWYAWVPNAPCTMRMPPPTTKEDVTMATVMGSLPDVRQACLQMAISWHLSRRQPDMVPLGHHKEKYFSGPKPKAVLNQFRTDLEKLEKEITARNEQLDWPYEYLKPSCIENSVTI
#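 Purified human 12hLO at 150 nM in 25 mM Hepes, 0.01% Triton X-100, pH 7.0, preincubated 15 min at room temperature with compound. Reaction started with 40 uM arachidonic acid, 30 min at room temperature. Hydroperoxide measured by Fe-xylenol orange, 573/405 nm absorbance ratio.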
# TGFb inhibitor: qHTS for Inhibitors of TGF-b; HepG2 CAGA-GFP TGF-b/SMAD3 reporter, GFP fluorescence, 18 h; TGF-beta stimulated, 500 pg/mL final; Potency, µM (series often up to 46.1 µM), inactives show at the top dose activity, negative = inhibition, actives largely listed as inhibitors; 410,000 tested, 1.2% active; AID 588855, 2011; also: % is scaled to controls: 0 for no effect and ±100 for the full control effect; nearly all actives have a fitted effect of over 65% in size
#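 Inhibition of TGF-beta-driven CAGA-GFP reporter expression in HEPG2 cells is measured by cellular GFP fluorescence after 18 h stimulation with 500 pg/mL recombinant TGF-beta in 1% FBS medium at 37 degrees C.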
# ATXN2 expr inh: Primary qHTS for Inhibitors of ATXN expression; HEK-293 ATXN2-luciferase reporter, luminescence, 24 h; 360,000 tested, 0.72% active; Potency, µM (series often up to 57 µM), for the others: at the highest dose activity change, negative = inhibition, usual class: inhibitors; also: % is scaled to controls: 0 for no effect and ±100 for the full control effect; nearly all actives have a fitted effect of over 55% in size
#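 qHTS (up to 57 uM final) was run with 24 h compound exposure of reporter cells at 37 °C. Each well was multiplexed: SteadyGlo luminescence measured ATXN2-luciferase expression after a fluorogenic Gly-Phe-AFC viability readout (25 uM final).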
# S2 tox: Viability Counterscreen for Primary qHTS for Inhibitors of ATXN expression; S2 cells (HEK-293 line with an ATXN2-luciferase reporter) viability, CellTiter-Fluor protease fluorescence, 24 h; 400,000 tested, 0.49% active; Potency, µM (highest dose often 56.7 µM), hits mostly cytotoxic; AID 651635, 2014; also: nearly all actives have a fitted effect of over 40% in size
# HepG2 viability: qHTS for Inhibitors of TGF-b: Cytotox Counterscreen | 410,000 tested, 0.76% active | Potency, µM (titrated, usually from 46.1 µM), inactives show at the highest dose activity change, negative = cytotoxicity, actives largely listed as cytotoxic | HepG2 CAGA-GFP viability, ATP luminescence, 18 h
#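 HepG2 CAGA-GFP cells (1000/well, DMEM with 1% FBS) received compound, then TGF-beta at 500 pg/mL final, and were incubated 18 hours at 37 degrees C. Viability was read by CellTiter-Glo luminescence. Media-only wells were set as complete cell-killing and DMSO as no toxicity.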
# * marks the source's active call; other numbers are inactive results; i = inactive; ? = inconclusive; . = not tested or not shown; ! = a repeat was not active; [ ] = dose if it differs, or a comment. Compounds with a hit are over-represented: about 2.7% of the library has one in this group of screens. Calls follow the shape of the dose curve; as a rule, active = well fitted curve in the direction sought with a large enough effect; inconclusive = small, poorly fitted or top-dose-only effect, or another doubt; inactive = no such curve, though single readings can be large; an effect the other way counts as inactive or inconclusive. Potency is read from the fitted curve at half-maximal effect.
SMILES,ALOX12 inh,TGFb inhibitor,ATXN2 expr inh,S2 tox,HepG2 viability
Cc1ccc([C@H]2N[C@]3(CCCN(Cc4ccc(F)cc4)C3=O)[C@H]3C(=O)N(Cc4ccccc4)C(=O)[C@@H]23)cc1,14µM*,17%,-6%,i,-1%
O=C(O)CN1C(=O)/C(=C\c2cccc(OCc3ccc(Cl)cc3)c2)SC1=S,?,-5%,.,.,-10%
Cc1ccc(NC(=S)N(CCCN2CCCC2)Cc2cccn2Cc2ccc(Cl)cc2)cc1C,-15%,18µM*,-25%,i,11µM*
CCC(=O)NC(c1cc(Cl)c2ccccc2c1O)C1CC1 (stereo not given),-22%,-15%,-9%,i,-1%
Cc1cccc(Nc2nc(C)c(C(=O)Nc3ccccc3)s2)c1,13µM*,.,.,.,.
Cc1onc(-c2c(F)cccc2Cl)c1C(=O)c1ccccc1O,0%,-5%,-16%,i,5.6µM*
Nc1c(C(=O)N2CCOCC2)sc2nc3c(cc12)CCC3,-19%,2%,0%,i,-2%
COc1ccc(CCNc2ncnc3c2oc2ccccc23)cc1OC,-27%,?,28µM*,.,-41%
CCOC(=O)c1oc2ccc(S(=O)(=O)NCC3Cn4cccc4C(=O)N3C)cc2c1C (stereo not given),35µM*,.,.,.,.
CCOC(=O)c1cc(S(=O)(=O)Nc2ccc(OCc3ccccc3)cc2)[nH]n1,8.9µM*,.,.,.,.
COc1ccc(-c2nc(-c3ccc(NC(=O)c4ccc(Br)o4)cc3)no2)cc1OC,0%,?,?,18µM*,-59%
O=C(O)Cc1sc(N/N=C\c2ccccc2)nc1-c1ccccc1,45µM*,6%,12%,?,-7%
COc1ccccc1CNc1ccccc1C(=O)O,0%,.,.,.,.
Cc1sc2nc3c4ccccc4c(NCc4ccco4)nn3c(=O)c2c1C,33%,2%,71%,i,-9%
CCc1c(C(=O)Nc2ccccc2)csc1C,8%,.,.,.,.
CC(C(N)=O)N(C)Cc1ccc(C(=O)NCC(F)(F)F)cc1 (stereo not given),85%,.,.,.,.
Cc1cc2oc(=O)cc(-c3ccccc3)c2c(C)c1-c1ccc(O)cc1,?,?,-25%,i,-28%
Cc1ccc(N=C2C(=O)Nc3ccccc32)cc1,0%,-1%,.,?,-3%
CCOc1ccccc1CNC(=O)C1CCN(c2nnc(C)c3c(C)n(-c4ccc(C)cc4)nc23)CC1,-14%,11µM*,?,.,10µM*!
COc1ccc2nc(COC(=O)c3cccc([N+](=O)[O-])c3)c(C(C)=O)[n+]([O-])c2c1,0%,-5%,.,i,-11%
O=C(Nc1sc2c(c1C(=O)Nc1cccc(Cl)c1)CCCC2)c1cccs1,45µM*,?,.,.,-8%
CSC1=N/C(=C\c2cc(C(C)(C)C)c(O)c(C(C)(C)C)c2)C(=O)S1,-67%,.,.,.,.
O=C1CC2CCN(C(=O)c3ccc(F)cc3)CC2CCN1 (stereo not given),-8%[12.5 µM],.,.,.,.
COc1ccc(-c2c[n+](CC(=O)OC3CC(C)CCC3C(C)C)c3n2CCC3)cc1 (stereo not given),7%,20µM*,?,?,-31%
NC(Cc1ccc(C(F)(F)F)cc1)c1csc(NC(=O)Nc2ccccc2Oc2ccccc2)n1 (stereo not given),?,11µM*,-14%,.,10µM*
SMILES,ALOX12 inh,TGFb inhibitor,ATXN2 expr inh,S2 tox,HepG2 viability
CCOc1ccc(-c2cc3c(N4CCC(C(=O)NCc5cccs5)CC4)nccn3n2)cc1,18%,.,.,.,.
S=C(c1ccc(-c2ccc(Cl)cc2)o1)N1CCCCC1,16µM*,-5%,55%,i,-12%
CCCCCCCCCC[n+]1cccc2c3ccccc3ccc21,-20%,13µM*,0.67µM*,?,11µM*
O=c1ccc(N=Nc2ccccc2)ccc1O,45µM*,-25%,?,13µM*,18µM*
COc1ccc(-c2cn[nH]c2-c2ccc(OC)cc2O)cc1,0%,?,2%,i,-33%
Cc1c(O)ccc2c(CN3CCN(C)CC3)cc(=O)oc12,77%,.,.,.,.
Cc1ccc2c(C)c(C(=O)N(Cc3ccc(Cl)cc3)C3CCS(=O)(=O)C3)oc2c1 (stereo not given),7%,11µM*,-30%,?,6%
Nc1nc2c(s1)C(c1ccc(Br)cc1)CC(=O)N2 (stereo not given),27%,.,.,.,.
CCCCCCCCCCCCCCCC[N+](C)(C)CC,?,?,14µM*,18µM*,-110%
O=C(CN1C(=O)c2ccccc2S1(=O)=O)Nc1ncc(Cl)cc1Cl,?,18%,5µM*,i,3%
O=C(CSc1nc2ccc(Cl)cc2[nH]1)N1N=C(c2cccs2)CC1c1ccco1 (stereo not given),18µM*,.,.,.,.
COc1ccc(Oc2ccc(/C=C/C(=O)c3ccc(O)cc3)cc2[N+](=O)[O-])cc1,-4%,16µM*,22µM*,.,-98%
CCOCCn1c(N2CCNCC2)nc2c1c(=O)[nH]c(=O)n2C,13%,.,.,.,.
Cc1ccc2c(CN(C)Cc3ccc(OC(F)F)cc3)cc(=O)oc2c1,-76%,.,.,.,.
CCCCN(C)C(=O)c1csc(N2CCN(c3ccccc3)CC2)n1,10%,.,.,.,.
COC(=O)NCc1ccc2c(c1)OCO2,0%,?,0%,?,1%
CCCOc1ccc(-c2nc(C#N)c(NCc3ccccc3Cl)o2)cc1,50%,.,.,.,.
O=C(NC(NC(=S)Nc1cc(Cl)ccc1Cl)C(Cl)(Cl)Cl)c1ccco1 (stereo not given),?,16µM*,?,i,-29%
O=C(CNC(=O)c1ccc(F)cc1)N/N=C/c1cc(Br)ccc1OC(=O)/C=C/c1ccco1,-17%,?,8.9µM*,?,-52%
COc1cc(OC)c(NC(=O)N2CCN(c3ccc(=O)n(-c4ccc(F)cc4)n3)CC2)cc1Cl,18%,.,.,.,.
CC(=O)NC1(C)CCN(Cc2cccc(Nc3ccccc3)c2)C1 (stereo not given),6%[176 µM],.,.,.,.
COC1/C=C\OC2(C)Oc3c(C)c(O)c4c(c3C2=O)C2(C=C(NC(=O)/C(C)=C\C=C/C(C)C(O)C(C)C(O)C(C)C(OC(C)=O)C1C)C4=O)OCC(=O)O2 (stereo not given),5µM*,.,.,.,.
COc1ccccc1-c1cc(C(=O)Nc2sc3c(c2C#N)CCC(C)C3)c2ccccc2n1 (stereo not given),-7%,2%,-2%,i,20%
Cc1ccc2c(c1)-c1[nH]c(=S)ncc1CS2,32µM*,?,.,i,-3%
COCCn1c(=O)n([C@H]2CCCN(C(=O)CC3CCCCC3)C2)c2ncccc21,46%,.,.,.,.
